Source: PubChem BioAssay
A selection: hits, their analogues and other compounds. The true share with any hit is near 3.5%.
GPR151 activ: activators of human GPR151, primary screen, cell-based, PathHunter beta-arrestin, luminescence; PathHunter beta-arrestin GPR151 cells; activation, % at 11.2 µM; G-protein coupled receptor 151 (Homo sapiens), Q8TDV0; 650,000 compounds, 1% hits; in the data active means activation above about 4.9%
TEAD-YAP inh: TEAD-YAP interaction inhibition, primary screen, TEAD-YAP interaction inhibitor project, luminescence, HEK-TIYL cells; AID 1259422, 2018; inhibition, % at 9.12 µM; 640,000 compounds, 1.4% hits; TEAD-Gal4/YAP UAS-luciferase luminescence; in the data active means inhibition above about 32%
MITF inh: MITF inhibitors, primary screen, biochemical, AlphaScreen, human; AlphaScreen MITF homodimerization, bead proximity signal; inhibition, % at 2.6 µM; 650,000 compounds, 0.91% hits; AID 1259374, 2018; in the data active means inhibition above about 50%
FBW7 activator: FBW7 E3 ligase activators, primary screen, biochemical, AlphaScreen, human; F-box/WD repeat-containing protein 7 (Homo sapiens), Q969H0; AlphaScreen FBW7–phospho-cyclin E peptide binding, activator screen; normalized activity (activation), % at 26.1 µM; 650,000 compounds, 0.13% hits; AID 1259310, 2017; in the data active means normalized activity above about 1.9%;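 further: purified mutant Fbw7 with reduced substrate affinity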
GPR151 conf act: GPR151 activators, triplicate retest, confirmation, cell-based, PathHunter beta-arrestin, luminescence. shares compounds with GPR151 activ. GPR151 PathHunter beta-arrestin cells, 90 min; % of EA-reagent control over plate median. activation, % at 11.2 µM. 6,700 tested, under 10 active. AID 1508609, 2020;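 active means mean percent activation across replicates above the confirmation screen cutoff of 4.91%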
GPR119 counter: GPR119 activators in beta-arrestin cells, counter-screen for GPR151 activator project, cell-based, PathHunter beta-arrestin, luminescence, triplicate. 90 min; 0 = compound-well median, 100 = enzyme-acceptor control. 6,700 compounds, 0.3% hits. AID 1508611, 2020. shares compounds with GPR151 activ. activation, % at 11.2 µM;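 active means mean percent activation in the counterscreen above 29.09%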;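 further: counterscreen on off-target GPR119 to flag nonselective hits from the GPR151 activator screen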
Target sequence (Q8TDV5 whole entry, looked up): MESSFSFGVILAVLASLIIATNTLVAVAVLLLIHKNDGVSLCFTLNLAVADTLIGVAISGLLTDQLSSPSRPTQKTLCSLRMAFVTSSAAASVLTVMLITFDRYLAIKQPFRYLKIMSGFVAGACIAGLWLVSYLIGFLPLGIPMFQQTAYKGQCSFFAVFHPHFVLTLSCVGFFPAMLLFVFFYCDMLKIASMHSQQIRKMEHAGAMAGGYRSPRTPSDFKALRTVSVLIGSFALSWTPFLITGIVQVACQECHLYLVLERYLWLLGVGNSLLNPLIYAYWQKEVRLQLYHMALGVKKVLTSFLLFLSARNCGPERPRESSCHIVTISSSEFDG
Large screens that a line does not name were inactive (follow-up assays come after a bar, where shown).

CCCc1ccc(S(=O)(=O)Nc2ccc3c(c2)CC(=O)N3C)cc1	GPR151 activ 4.9 | GPR151 conf act inactive | GPR119 counter inactive
O=C(/C=C/c1ccccc1)Nc1ccc2c3c(cccc13)CC2	none
Cc1ccc(C(=O)NN=C2CCC(C)CC2)cc1 (stereo not drawn)	GPR151 activ 8.1 | GPR151 conf act inactive | GPR119 counter inactive
O=C(Cc1ccc(F)cc1)NCCc1nnc2n1CCN(Cc1cc3ccccc3o1)CC2	GPR151 activ 5.1 | GPR151 conf act inactive | GPR119 counter inactive
COc1ccccc1-c1nnc(SCc2nnc(-c3cccc([N+](=O)[O-])c3)o2)n1C	GPR151 activ 6.3 | GPR151 conf act inactive | GPR119 counter inactive
CC(=O)Nc1ccc(NC(=O)c2cc3c(=O)n4ccccc4nc3n2C)cc1	none
O=C(Nc1nc(-c2ccccc2)cs1)c1ccc(S(=O)(=O)N2CCc3ccccc32)cc1	none
Cc1ccc(NC(=O)CSC2=C(C#N)C3(CCCCC3)C(C#N)C(=O)N2)c(C)c1 (stereo not drawn)	none
COc1ccc(NC(=O)CCCN2C(=O)CCC2=O)c(OC)c1	GPR151 activ 10.3 | GPR151 conf act inactive | GPR119 counter inactive
CC(=O)Nn1c(C)nnc1C	none
O=C(Cc1ccccc1)Nc1ccc(Br)cc1	none
CC(=O)c1sc(NCc2ccco2)nc1C	none
Nc1cccc(-c2nc3ccc(Cc4ccc5nc(-c6cccc(N)c6)[nH]c5c4)cc3[nH]2)c1	GPR151 activ 7.0 | GPR151 conf act inactive | GPR119 counter inactive
Cc1cccc(OCC(=O)Nc2cccc(C(=O)O)c2C)c1	GPR151 activ 6.0 | GPR151 conf act inactive | GPR119 counter inactive
Cc1ccc(CNC(=O)c2ccc(-n3cccc3)cc2)cc1	none
Cc1ccc(NC(=O)Nc2nnc(N3CCCCC3)s2)c(Cl)c1	GPR151 activ 5.3 | GPR151 conf act inactive | GPR119 counter inactive
CCCCC(C(=O)Nc1cccc(C)c1)N1C(=O)c2cc(Cl)c(Cl)cc2C1=O (stereo not drawn)	GPR151 activ 8.3 | GPR151 conf act inactive | GPR119 counter inactive
OC(COc1ccccc1)CN1CCN(Cc2ccc3c(c2)OCO3)CC1 (stereo not drawn)	GPR151 activ 8.4 | GPR151 conf act inactive | GPR119 counter inactive
COc1ccc(OC)c(NC(=O)c2ccccc2C(F)(F)F)c1	GPR151 activ 6.6 | GPR151 conf act inactive | GPR119 counter inactive
Cn1c(C(=O)N2CCN(c3ccc(F)cc3)CC2)cc2c(=O)n3ccccc3nc21	GPR151 activ 5.6 | GPR151 conf act inactive | GPR119 counter inactive
O=C(CO)N/N=C/c1c(O)ccc2ccccc12	none
O=C(Nc1nc2c(s1)-c1cccc3cccc-2c13)C1CC1	GPR151 activ 5.0 | GPR151 conf act inactive | GPR119 counter inactive
O=C1NC(=O)/C(=C\c2cn(Cc3ccccc3Cl)c3ccccc23)N1	none
C[C@@H]1NC(=O)[C@@H]2C[C@H](NCc3ccccc3F)CN2C1=O	none
Cc1[nH]c2ccccc2c1/C=N/NC(=O)c1cccnc1	GPR151 activ 5.2 | GPR151 conf act inactive | GPR119 counter inactive
O=C(NCCc1ccccc1)C1CC(=O)N(c2ccc(Br)cc2)C1 (stereo not drawn)	GPR151 activ 5.5 | GPR151 conf act inactive | GPR119 counter inactive
COCc1cc(C)nc2oc(C(=O)c3ccccc3)c(N)c12	GPR151 activ 5.7 | GPR151 conf act inactive | GPR119 counter inactive
O=C(CN1CCCCC1)N/N=C/c1ccccc1O	GPR151 activ 5.8 | GPR151 conf act inactive | GPR119 counter inactive
CC1=C(C(=O)NC2CCCCC2)C2(CCCCC2)OC1=O	GPR151 activ 6.2 | GPR151 conf act inactive | GPR119 counter inactive
CCOc1ccc2c(-c3cc4cc(Br)ccc4oc3=O)cc(=O)oc2c1	GPR151 activ 7.9 | GPR151 conf act inactive | GPR119 counter inactive
COc1ccccc1C1C(C#N)=C(N)OC2=C1C(=O)CC(c1ccccc1)C2 (stereo not drawn)	none
N#Cc1ccc(OCC(=O)NN=C2CCCC2)cc1	none
CCC(C)(C)C1CCc2c(sc(NC(=O)c3ccccc3OC)c2C(N)=O)C1 (stereo not drawn)	GPR151 activ 8.1 | GPR151 conf act inactive | GPR119 counter inactive
Fc1cccc(Cl)c1CSc1nnc(-c2ccc(Cl)cc2Cl)o1	none
Cc1ccc2nc(-c3ccccn3)cc(C(=O)Nc3ccc([N+](=O)[O-])cn3)c2c1	GPR151 activ 15 | GPR151 conf act inactive | GPR119 counter inactive
Cc1cc(C)cc(NC(=O)Cn2c(=O)n(Cc3ccco3)c(=O)c3cccnc32)c1	none
COCC(=O)NCCNc1nc2ccc(OC)cc2cc1C#N	GPR151 activ 7.2 | GPR151 conf act inactive | GPR119 counter inactive
CC(C)NC(=O)c1cc(-c2ccc(Br)cc2)on1	none
CN(CCc1cnn(C)c1)C1CCC(=O)N(Cc2ccc(F)c(F)c2)CC1 (stereo not drawn)	none
COc1ccc(-n2cc(-c3ccccc3)c3c(NCCc4ccc(OC)c(OC)c4)ncnc32)cc1	GPR151 activ 5.1 | GPR151 conf act inactive | GPR119 counter inactive
CC(C)NC(=O)c1cccn2c(=O)c3cc(Cl)ccc3nc12	none
Cc1ccc(C(=O)NC(=S)NNc2nc3ccccc3[nH]2)cc1	GPR151 activ 5.3 | GPR151 conf act inactive | GPR119 counter inactive
CCN(CC)c1ccc(NC(=O)/C=C\C(=O)O)cc1	GPR151 activ 16 | GPR151 conf act inactive | GPR119 counter inactive
O=[N+]([O-])c1ccc(Nc2ccccc2Cl)c([N+](=O)[O-])c1	none
CCNc1nc(NCCN2CCOCC2)c2ncn(-c3ccsc3)c2n1	GPR151 activ 6.5, TEAD-YAP inh 33 | GPR151 conf act inactive | GPR119 counter inactive
COc1cc(C(=O)Nc2ccc([N+](=O)[O-])cc2)cc(Br)c1OC	GPR151 activ 5.6 | GPR151 conf act inactive | GPR119 counter inactive
COc1ccc(/C(C)=N/NC(=O)c2ccccc2[N+](=O)[O-])c(OC)c1	none
CCc1nnc(NC(=O)CSc2nc3c(C)c(C)ccc3cc2C#N)s1	none
CC(=O)Nc1ccc(N2C(=O)c3c(Cl)c(Cl)c(Cl)c(Cl)c3C2=O)cc1	none
Cc1nn(CC(=O)NCCCN(C)C2CCCCC2)c(=O)c2cc3sccc3n12	none
O=C(NCCc1ccc(O)cc1)c1ccnc(Nc2ccc(-n3ccnc3)cc2)c1	none
CCOC(=O)c1ccc2c(c1)[C@@H]1C=CC[C@@H]1[C@H](C(=O)OCC)N2	none
COc1cccc(S(=O)(=O)N2CCC(c3nc(-c4cccs4)no3)CC2)c1	GPR151 activ 8.3 | GPR151 conf act inactive | GPR119 counter inactive
